# HEK cytotox: Cytotoxic Profiling in HEK 293 Cell Line of Diverse Libraries Using Quantitative High-Throughput Screening. HEK 293 viability, ATP luminescence (CellTiter-Glo), 48-72 h. Potency, µM (highest dose often 115 µM), hits mostly inhibitors. 94,000 tested, 6.6% active; further: nearly all actives have a fitted effect of over 60% in size
#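 Cells seeded first (HEK 293, 250 cells/well), then compound added by pintool. Incubation ran 48 or 72 hr at 37 degree Celsius. CellTiter-Glo was added and luminescence imaged after 10 min at room temperature.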
# FLuc inh: Firefly luciferase inhibition profiling of diverse chemical library using quantitative high-throughput screening; Luciferin 4-monooxygenase (Photinus pyralis), P08659; purified P. pyralis luciferase, luminescence, biochemical; Potency, µM (titrated, usually from 115 µM), usual class: inhibitors; 76,000 tested, 2.5% active; AID 1347043, 2019; further: nearly all actives have a fitted effect of over 65% in size
# Target sequence (P08659 whole entry, looked up): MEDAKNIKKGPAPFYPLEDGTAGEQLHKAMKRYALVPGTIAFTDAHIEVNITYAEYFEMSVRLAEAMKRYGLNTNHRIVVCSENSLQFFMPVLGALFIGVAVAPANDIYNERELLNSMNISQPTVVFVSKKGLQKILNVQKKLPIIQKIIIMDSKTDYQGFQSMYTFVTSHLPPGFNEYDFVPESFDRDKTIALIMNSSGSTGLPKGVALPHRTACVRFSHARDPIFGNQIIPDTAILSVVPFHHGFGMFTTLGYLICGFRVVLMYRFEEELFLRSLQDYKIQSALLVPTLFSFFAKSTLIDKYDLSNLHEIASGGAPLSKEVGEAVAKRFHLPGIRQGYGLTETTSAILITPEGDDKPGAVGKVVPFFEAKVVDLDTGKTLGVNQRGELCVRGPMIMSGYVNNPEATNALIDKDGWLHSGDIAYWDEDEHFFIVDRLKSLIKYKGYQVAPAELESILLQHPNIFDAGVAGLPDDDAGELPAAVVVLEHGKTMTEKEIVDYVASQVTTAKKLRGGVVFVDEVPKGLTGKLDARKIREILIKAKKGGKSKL
#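 FLuc 10nM, D-luciferin 10uM, ATP 10uM, Mg acetate 10mM, Tris acetate pH 7.5, Tween/BSA; cpd qHTS; enzyme added last; CCD luminescence.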
# 3T3 cytotox: Cytotoxic Profiling in NIH 3T3 Cell Line of Diverse Libraries Using Quantitative High-Throughput Screening; NIH 3T3 viability, CellTiter-Glo ATP luminescence, 48-72 h; Potency, µM (doses to about 96.7 µM), most hits filed as inhibitors; 94,000 tested, 4.3% active; further: nearly all actives have a fitted effect of over 55% in size
#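 Cytotoxicity was measured by CellTiter-Glo ATP luminescence after 48 or 72 h compound exposure at 37 °C. Mouse NIH 3T3 fibroblasts were seeded at 400 cells/well and dosed by 23 nL pin transfer.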
# NPR1 antag: Natriuretic polypeptide receptor (hNpr1) antagonism - Primary qHTS. Atrial natriuretic peptide receptor 1 (Homo sapiens), P16066. HEK293 hNpr1 GloSensor cGMP, ANP-stimulated luminescence. Potency, µM (titrated, usually from 46.3 µM), most hits filed as inhibitors. 76,000 tested, 1.6% active. AID 1347048, 2019; calls by dose curve; further: nearly all actives have a fitted effect of over 60% in size
#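 HEK293 cells stably expressing human Npr1 and cGMP GloSensor pGS-40F, loaded 2 h with 2% GloSensor reagent, given compound 30 min at room temperature. Luminescence read before and 20 min after 0.1 nM hNppA.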
# A number is an active result; – = inactive; ? = inconclusive; · = no result shown; ! = not active in a repeat. In the library only some 11% were active in any assay of this set; here they are far more common. Unless noted, the call rests on the fitted dose curve; in most records, active means well fitted curve in the direction sought with a large enough effect; inconclusive means small, poorly fitted or top-dose-only effect, or another doubt; inactive means no such curve, though single readings can be large; an effect the other way counts as inactive or inconclusive.
SMILES,HEK cytotox,FLuc inh,3T3 cytotox,NPR1 antag
COc1ccc(Cl)cc1-c1ccc2c(c1)C(=O)N1CC[C@H](NC(=O)NC(C)C)[C@H]1C(=O)N2,?,–,–,–
O=C1NCc2ccccc2CC12CCCN2Cc1cccc(O)c1 (stereo not given),–,·,–,·
Fc1ccc(CN2CCCC3(CC(c4cccc(C(F)(F)F)c4)=NO3)C2)cc1 (stereo not given),?,–,?,–
O=c1c2nc(-c3ccsc3)ccc2ncn1-c1ccc(F)cc1F,100µM,–,44.7µM,–
Cc1cnc(CCNS(=O)(=O)c2cn(C)cn2)n1C1CC1,–,–,–,–
O=C(NC1CCCCC1)C1CCN(C(=O)c2ccc(-c3cncnc3)cc2)CC1,–,·,–,·
O=C(Nc1nc2ccccc2s1)C1CC(=O)N(c2n[nH]c3cccc(F)c23)C1 (stereo not given),13µM,–,25µM,–
Cc1nn(-c2ccccc2)c2c1C(C(C)C)N(C1CCN(C(=O)c3ccccc3)CC1)C2=O (stereo not given),45µM,·,?,·
O=C1[C@@H]2C[C@@H](CN2Cc2ccccc2)Oc2ccccc2N1Cc1ccccc1,63.1µM,–,?,–
CCOc1ccccc1C(=O)NC1CCCN(c2cc(-c3ccc(F)cc3)[nH]n2)C1 (stereo not given),39.8µM,–,31.6µM,–
O=C(Nc1ccc(Cl)cc1)c1nc2c(o1)CCN(Cc1cnc[nH]1)CC2,?,71µM,?,?
Cn1ncc2c(C(=O)NCCc3ccc(F)cc3)cc(-c3ccc(Cl)nc3)nc21,–,·,–,·
COc1ccc(NC(=O)c2ccc3c(c2)OCCN(C2CCC2)C3)cn1,?,–,–,–
COc1ccccc1-c1nc2nccc(-c3ccc4c(c3)OCCCO4)n2n1,18µM,?,?,–
CCN1CCN(c2ccc(-c3nc(CCCc4ccccc4)no3)cn2)CC1,?,?,?,–
COc1cccc(-c2ccc(S(=O)(=O)N3CCSCC3)cc2)n1,45µM,–,?,–
Cc1noc2c(NCc3cccnc3)cc(-c3cccc(C(F)(F)F)c3)nc12,100µM,–,79µM,–
COc1cc(CNC(=O)c2nc(C(O)c3ccccn3)oc2C)cc(OC)c1 (stereo not given),?,–,79µM,–
CC(=O)Nc1ccc(S(=O)(=O)N2C[C@@H]3C[C@H](C2)c2ccc(-c4ccccc4C)c(=O)n2C3)cc1,–,–,–,–
Cn1cccc1C(=O)N1CCC(n2cc(-c3nc(-c4ccccc4)no3)nn2)C1 (stereo not given),45µM,?,?,18µM
O=C(N[C@@H]1CN(C(=O)c2cccc3[nH]ccc23)CC[C@@H]1CO)C1CC1,–,–,–,–
CNC(=O)CCn1ncc2cc(OCc3ccccc3-c3cc(F)ccc3OC)ccc21,79µM,40µM,?,–
COc1ccc(-n2c(=O)c(C(=O)NCc3ccccc3F)nc3cccnc32)cc1,–,·,–,·
CCCNC(=O)C[C@@H]1CCN(S(=O)(=O)c2c(C)noc2C)C[C@@H]1CC,–,–,–,–
O=C1NCCOCCN(S(=O)(=O)c2cccc3nsnc23)[C@@H]2CCCC[C@H]12,–,–,–,–
SMILES,HEK cytotox,FLuc inh,3T3 cytotox,NPR1 antag
CCC1=C(C(=O)OC)C(c2cccc(C)c2)N2C(CC(=O)N3CCCCC3C)=CSC2=N1 (stereo not given),45µM,–,–,–
CCCN1CCC2(CCN([S+](=O)([O-])c3cccs3)CC2)Oc2ccccc21,45µM,–,?,–
Cc1nn(-c2ccccc2)c2c1C(C)N(C1CCN(C(=O)Cc3ccc(F)cc3)CC1)C2=O (stereo not given),50µM,·,?,·
Oc1ccccc1CN1CCNc2cnc(Oc3ccccc3)cc2C1,79µM,–,?,?
Cc1nn(-c2ccccc2)c2c1C(C)N(C1CCN(C(=O)c3ccc(F)cc3)CC1)C2=O (stereo not given),?,·,35µM!,·
COc1ccccc1C(=O)N1CC(Oc2ccc(-c3noc(-c4ccncc4)n3)cc2)C1,?,·,35µM,·
O=C(c1cn[nH]c1-c1ccccc1)N1CC2CC(C1)[C@H]1CCCC(=O)N1C2 (stereo not given in full),–,–,–,–
COCCNC(=O)c1cc(-c2ccccc2C(F)(F)F)nc2c1cnn2C,–,·,–,·
CCOC(=O)[C@@H]1[C@@H](OC)C(=O)N(Cc2ccccc2)C12CCN(C(=O)C1CCC1)CC2,–,·,?,·
COc1c(C)cnc(Cn2c(-c3ccccc3)nc(C)c(CCO)c2=O)c1C,?,–,45µM,–
O=C(c1ccccc1Cl)N1CCN(c2ccc3nnc(-c4ccccc4)n3n2)CC1,–,·,?,·
CCC1(N2CCN(C(=O)c3ccc(Cl)s3)CC2)CCN(S(C)(=O)=O)C1 (stereo not given),?,–,–,–
O=C(NCc1cccs1)C1CCCCN1Cc1ccc(-c2cccs2)cc1 (stereo not given),32µM,·,28µM,·
O=C(c1cccc(Cl)c1)N1CCc2nc(-c3ccccc3)nc(-c3ccc(Cl)cc3)c2C1,28µM,–,?,–
CCCC(=O)Nc1cc(-c2ccncc2)nn1-c1ccccc1,–,·,–,·
Cn1cccc1C(=O)N1CC(Oc2ccc(-c3nc(-c4ccccc4)no3)cc2)C1,?,?,–,–
Cc1cccc(OCC(=O)N2CCC(n3cc(-c4nc(-c5ccccc5)no4)nn3)C2)c1 (stereo not given),10µM,?,13µM,–
Cc1nc(-c2ccc(Cl)cc2)n(Cc2ccc(F)cc2)c(=O)c1CCO,20µM,–,?,–
CC(C)C[C@@H]1N[C@H](C(=O)O)Cc2cn(Cc3ccncc3)c3cccc1c23,–,–,–,–
O=C(c1ccccc1)N1CCN(C(=O)c2nc3cccnc3n(CCc3ccccc3)c2=O)CC1,–,·,–,·
CC(C)n1cc(CN2CCC(C3CCN(S(C)(=O)=O)CC3)C2)cn1 (stereo not given),–,–,–,–
Cc1ccc(C)c(-n2nc(-c3c(C)nc4scc(CC(=O)NCc5ccco5)n4c3=O)cc2C)c1,35µM,–,?,–
O=C(CN1CC(=O)NC1=O)NCc1ccc2[nH]c3c(c2c1)CCCCCC3,–,–,–,–
COc1cccc(C(=O)Nc2ccc3c(N4CCOCC4)ncnc3c2)c1,–,?,–,–
CCCc1noc(-c2cn(C3CCN(C(=O)c4ccc(F)c(F)c4)CC3)nn2)n1,?,–,13µM,–
SMILES,HEK cytotox,FLuc inh,3T3 cytotox,NPR1 antag
COc1ccccc1CN1CCNc2cnc(-c3ccccc3)cc2C1,79µM,–,?,–
N#Cc1cccc(CN2CC3(COCC(=O)N(Cc4cccc(OC(F)(F)F)c4)C3)C2)c1,?,–,28µM,–
CCCCN(Cc1ccc(S(=O)(=O)NC)cc1)Cc1ccco1,?,–,?,–
COc1ccc(NC(=O)c2cc(-c3ccc[nH]3)n[nH]2)cc1,–,13µM,–,–
Cc1cccc(OC[C@H]2C[C@@H](NCc3ccc(C)o3)[C@H](O)[C@@H]2O)n1,–,–,–,–
COc1ccccc1C(=O)NC1CCN(Cc2cccc(-c3ccccc3OC)c2)CC1,45µM,·,?,·
CC(C)NC(=O)N(C1CC1)C1CCOC2(CCN(C(=O)c3ccco3)CC2)C1 (stereo not given),–,·,–,·
CCCCc1cc(C[C@H]2CNCC[C@H]2CC(=O)N2CCC(Cc3ccccc3)CC2)no1,?,–,28µM,–

# Assay outcomes deposited in PubChem by National Center for Advancing Translational Sciences (NCATS).
